# Inconclusive results are not listed. Unmarked numbers belong to inactive results. Activity calls are given as the source filed them. Calls come from the whole dose curve; as a rule, active = well fitted cell-killing curve with a large enough effect; inconclusive = small, poorly fitted or top-dose-only effect; inactive = flat fitted curve, though single readings scatter.
# Assay: Quantitative highthroughput screen to assess conditional lethalithy of P12 Ichikawa cells grown in RPMI1640 with dialyzed fetal bovine serum (RPMI+ds) (AID 1963880); note: nearly all actives have a fitted effect of over 35% in size
# Conditions: ATP luminescence, 48 h; Potency: P12-Ichikawa viability; series mostly up to 45.8 µM; viability: at the top concentration
# Source text: Assay Provider: Jason Cantor Ph.D.
# Department of Biochemistry
# University of Wisconsin-Madison, Madison, WI, USA
# Chemical screening studies have identified drug sensitivities across hundreds of cancer cell lines but most putative therapeutics fail to translate. Discovery and development of drug candidates in models that more accurately reflect nutrient levels in human blood is a major challenge. Here we performed high-throughput screens in conventional versus Human Plasma-Like Medium (HPLM) to identify compounds that were "missed" when screening using the artificial culture condition. Sets of conditional anticancer compounds spanned phases of clinical development and included non-oncology drugs were assessed. […] We also traced conditional phenotypes for several chemotherapeutics to availability of HPLM-specific metabolites and confirmed others for compounds whose reported targets are encoded by nonessential genes. Our findings establish generalizable strategies for exploiting conditional lethality in HPLM to reveal therapeutic candidates and mechanisms of action in cancer cells.
# Described herein are the results of each viability screens against three cell lines: NOMO1 (an acute myeloid leukemia cell line); P12-Ichikawa (a T-cell acute lymphoblastic leukemia); and SEM (a B-cell ALL). Each assay was screened using 3 different cell culture media: homemade human plasma-Like medium with 10% dialyzed fetal bovine serum (HPLM+ds); RPMI1640 with 10% untreated FBS and 5mM glucose (RPMI+s); and RPMI1640 with 10% dialyzed fetal bovine serum and 5 mM glucose (RPMI+ds).
# PROTOCOL TABLE (as described by Inglese J, Shamu CE and Guy RK. 2007)
# SEQUENCE No. (e.g., 1, 2, 3, etc.); […] (e.g., Cells, Incubation, Reagent, etc.); VALUE and DESCRIPTION.
# 1; Cells; 5 uL; white, solid bottom 1536-well Greiner assay plate.
# 2; Compounds; 23 nL; Kalypsis pin tool (Wako USA) equipped with a 1536-well pin head to transfer to the assay plates.
# 3; Incubation; 48 hours; 37C incubation.
# 4; Reagent; 3 uL; CellTiter Glo (Promega).
# 5; Incubation; 5 min, room temperature
# 6; Detection; Luminescence, Viewlux PerkinElmer.
# NOTES (numbers refer to Sequence numbers above)
# 1. Briefly, 5 ul of cell reagent was dispensed using a Multidrop Combi Dispenser. The NOMO1 and SEM cells were plated at 500 cells/well and the P12-Ichikawa line at 1000 cells/well.
# 2. After seeding the cells, 23 nL of MIPE 4.1 library compounds (in DMSO) were added to each plate using a Kalypsys 1536 Pintool dispenser. Bortezomib at final concentration of […] and DMSO were added to each plate as positive and negative controls respectively. For each screen, MIPE 4.1 compounds were added over an eleven-point concentration range […] in 3-fold dilutions.
# 3. Each plate was covered with a stainless steel gasketed lid to prevent evaporation and incubated for 48 hour at 37C, 95% relative humidity, and 5% CO2.
# 4-5. Three microliter CellTilter-GloTM luminescent substrate mix (Promega) reagent was added to the assay plate and incubated at room temperature for 5 min.
# 6. The luminescence signal was measured using a ViewLux (PerkinElmer) multiplate reader with a 2 second exposure time per plate. Data for each compound were normalized as percent viability such that measurements for DMSO and the empty well controls in each plate were defined as 100% and 0%, respectively.
# Potency is the fitted concentration of half-maximal effect.
Structure (SMILES),viability,Potency
CNC(=O)c1ccc(N2C(=S)N(c3ccc(C#N)c(C(F)(F)F)c3)C(=O)C23CCC3)cc1F,102%,
CCOC(=O)c1cncn1[C@H](C)c1ccccc1,98.8%,
COC1=C[C@@H]2[C@@H]3Cc4ccc(OC)c(O)c4[C@]2(CCN3C)CC1=O,98.4%,
CCCC[N+]1(C)[C@H]2CC(OC(=O)[C@H](CO)c3ccccc3)C[C@H]1[C@H]1O[C@H]12 (stereo not given in full),102%,
Cc1[nH]nc2ccc(-c3cncc(OC[C@@H](N)Cc4c[nH]c5ccccc45)c3)cc12,,1050 nM (active)
COC1(CS(=O)c2ccccc2)CCN(CCc2c[nH]c3ccc(F)cc23)CC1 (stereo not given),87.5%,
C[C@](O)(CS(=O)(=O)c1ccc(F)cc1)C(=O)Nc1ccc(C#N)c(C(F)(F)F)c1,86.7%,
CC(=O)OCC1=C(C(=O)O)N2C(=O)[C@@H](N)[C@@H]2SC1,,2350 nM (active)
CC(=CCCC1=CCC(C2=CC(=O)OC2O)OC1O)CCC1=C(C)CCCC1(C)C (stereo not given),95.8%,
CC(C)(O)C(=O)Nc1ccc([N+](=O)[O-])c(C(F)(F)F)c1,,16600 nM (active)
CCC1(c2ccc(N)cc2)CCC(=O)NC1=O (stereo not given),94.6%,
c1cc2c(cc1[C@H]1OC[C@H]3[C@H]1CO[C@H]3c1ccc3c(c1)OCO3)OCO2,104%,
CC(C)N[C@@H]1CCn2c(=O)[nH]c3cccc(c32)[C@@H]1O,98%,
CN1CCN(C(=O)O[C@H]2c3nccnc3C(=O)N2c2ccc(Cl)cn2)CC1,90%,
CN1C(=O)CCS(=O)(=O)C1c1ccc(Cl)cc1 (stereo not given),91.2%,
O=c1[nH]c2ccc(Cl)cc2c(N[C@@H]2CN3CCC2CC3)c1-c1nc2ccccc2[nH]1,,372 nM (active)
C=C[C@@H]1CN2CCC1C[C@@H]2[C@@H](O)c1ccnc2ccccc12 (stereo not given in full),86.1%,
CC(=O)N(C)c1cccc(-c2ccnc3c(C(=O)c4cccs4)cnn23)c1,96.2%,
CN(C)CCN(C)CCc1ccc(Cl)c(Cl)c1,98.6%,
Oc1ccc2c3c1O[C@H]1c4[nH]c5c(c4C[C@@]4(O)[C@@H](C2)N(CC2CC2)CC[C@]314)C[C@@]1(O)[C@H]2Cc3ccc(O)c4c3[C@@]1(CCN2CC1CC1)[C@H]5O4,111%,

Structure (SMILES),viability,Potency
CCN1C[C@]2(OC(=O)c3ccccc3NC(C)=O)CC[C@H](OC)[C@@]34[C@H]5CC6[C@@H](OC)C[C@](O)(C(C[C@@H]23)[C@@H]14)[C@@]5(O)[C@@H]6OC,94.8%,
C#CCN(C)[C@H](C)Cc1ccccc1,96.9%,
C[C@]12CC[C@@H]3[C@@H](CCC4=CC(=O)CC[C@@H]43)[C@@H]1CC[C@@H]2OC(=O)CCc1ccccc1,90.2%,
O=C(Oc1ccc([N+](=O)[O-])cc1)N1CCN(Cc2cccc(Oc3ccccc3)c2)CC1,102%,
COc1cccc2c1[C@]13CCN(CC4CC4)[C@H](C2)[C@]1(OC)CCC(=O)C3,95.8%,
CNCC(O)c1ccc(O)cc1 (stereo not given),97.4%,
CC(C)[C@H]1C(=O)N[C@H](CO)Cc2c[nH]c3cccc(c23)N1C,,418 nM (active)
CC(C)N(CCNC(=O)CN1CCCC1=O)C(C)C,101%,
C[C@@H]1CC[C@H]2[C@@H](C)C(=O)O[C@@H]3O[C@@]4(C)CC[C@H]1[C@]32OO4,96.3%,
C[C@]12CC[C@H]3[C@@H](CCC4=CC(=O)CC[C@@]43C)[C@H]1CC[C@H]2O,101%,
O=P1(NCCCl)OCCCN1CCCl (stereo not given),95.6%,
CC1=C2C[C@@H]3[C@@H](CC=C4C[C@@H](O)CC[C@@]43C)[C@@H]2CC[C@]12O[C@H]1C[C@H](C)CN[C@H]1[C@H]2C,90.4%,
O=S(=O)(F)Cc1ccccc1,71.5%,
CN[C@@H]1Cc2cccc3[nH]c(=O)n(c23)C1,96.7%,
COc1cc2cc(c1Cl)N(C)C(=O)C[C@H](OC(=O)C(C)C)[C@]1(C)O[C@H]1[C@H](C)[C@@H]1C[C@@](O)(NC(=O)O1)[C@H](OC)C=CC=C(C)C2,2.15%,
C[C@@]12OC(=O)[C@]1([C@@H](O)[C@@H]1C=CCCC1)NC(=O)[C@H]2CCCl,,187 nM (active)
CC(C)c1cccc(C(C)C)c1O,102%,
CC(=Cc1csc(C)n1)[C@@H]1C[C@H]2O[C@]2(C)CCC[C@H](C)[C@@H](O)[C@@H](C)C(=O)C(C)(C)[C@@H](O)CC(=O)O1,37.3%,
CCOC(=O)c1c(C(C#N)=CN)c2ccc(Cl)c(Cl)c2n1C,98.7%,
C[C@]12CC[C@H]3[C@@H](CCC4=CC(=O)CC[C@@]43C)[C@H]1CC[C@H]2OC(=O)CCC1CCCC1,94%,

# From PubChem BioAssay (NCATS)
